# Results: PubChem BioAssay
# Activity calls are given as the source filed them.
# Assay: E. coli acrAB mutant growth effects, primary screen, E. coli filamentation inducers, strain DRC39, OD650, 48 h (AID 1179);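 note: screen aims at cell division blockers that make cells filament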
# Conditions: E. coli DRC39 delta-acrAB growth, higher = more signal, called active from +8 up or from −8 down
row,SMILES,z-score
1,CCC[C@@H]1C=C(C(=O)OCC)[C@H](c2ccccc2)N1S(=O)(=O)c1ccc(C)cc1,0.0062 (inactive)
2,COCC(=C=CC[C@@H](O)c1cccc(OCCO)c1)C[C@@H](O)COCc1ccccc1,0.392 (inactive)
3,CC(C)[C@@H](C(=O)O)n1cc(-c2ccccc2)nn1,-0.279 (inactive)
4,CN(C)CCCCNC(=O)[C@H]1C[C@H]2C(=O)NCC(=O)N2[C@H]1c1cccc(OCCO)c1,0.834 (inactive)
5,[N-]=[N+]=NCc1ccccc1C[C@]1(C(=O)N2CCOCC2)N=C(c2ccc(OCCCO)cc2)O[C@H]1c1ccccc1CN=[N+]=[N-],0.93 (inactive)
6,C=CCNC(=O)[C@@H]1[C@H]2C(=O)O[C@H](c3ccccc3)[C@H](c3ccccc3)N2[C@H](c2ccccc2OCCO)[C@@]12C(=O)N(C(=O)OCCOC)c1ccc(C#CCCO)cc12,0.569 (inactive)
7,CC(C)=CCN(C(=O)C#Cc1ccccc1)[C@H](CO)c1ccccc1,-2.57 (inactive)
8,Cc1ccccc1C(O)C1C=CC2C(=O)N(c3ccccc3)C(=O)C2N1Nc1ccccc1F (stereo unspecified),-0.542 (inactive)
9,C=CC[C@]1(C(=O)NCc2ccccc2)COC(c2ccc(OCCCO)cc2)=N1,-0.145 (inactive)
10,C=C(/C(=C/C[C@@H](OC(C)=O)c1ccccc1OCCO)c1cc(C(=O)OC)ccc1OC)C(C)C,1.04 (inactive)
11,CCCC=C(CCC)[C@@H](NS(=O)(=O)c1ccc(Cl)cc1)c1ccccc1,-1 (inactive)

# Assay: RPMI8226 myeloma cell viability, profiling panel, resazurin fluorescence, basal, 24 h, PK04 Diversity Set (AID 1180);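 note: RPMI8826 multiple myeloma cell line at 5000 cells per well; test concentration not given here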
# Conditions: higher = more signal
row,SMILES,z-score
1,CCCCC(O)C1C=CC2C(=O)N(C)C(=O)C2N1Nc1ccccc1 (stereo unspecified),-1.5
2,O=C1C2C=CC(C(O)c3cccs3)N(Nc3ccccc3)C2C(=O)N1c1ccccc1 (stereo unspecified),-0.717
3,COC(=O)[C@@]1(Cc2ccccc2)[C@@H]2[C@@H](CC(=O)[C@H]2CC(=O)C(=O)N(C)C)CN1C(=O)c1ccccc1,-0.0757
4,CC=CC(O)C1C=CC2C(=O)N(C)C(=O)C2N1NC(=O)OC(C)(C)C (stereo unspecified),-0.939
5,CN(C)C(=O)[C@]1(Cc2ccccc2)N=C(c2ccc(OCCCO)cc2)O[C@@H]1c1ccccc1,-0.247
6,C=CCC(OC(C)=O)[C@@H]1[C@@H](N(Cc2cccc3ccccc23)C(=O)c2ccc(-c3ccccc3)cc2)c2cc(OCCCO)ccc2N1C(=O)c1ccc2ccccc2n1 (stereo partly specified),0.485
7,C=CCC(OC(C)=O)[C@@H]1[C@@H](N(Cc2ccc(-c3ccccc3)cc2)C(=O)c2ccc(-c3ccccc3)cc2)c2cc(OCCCO)ccc2N1C(=O)c1ccc2ccccc2n1 (stereo partly specified),1.13
8,NC(=O)NCC#Cc1ccc2c(c1)[C@]1(C(=O)N2)[C@H](C(=O)N2CCCCCCC2)[C@H]2C(=O)O[C@H](c3ccccc3)[C@H](c3ccccc3)N2[C@@H]1c1ccc(O)cc1,-0.018
9,C=CCC(OC(C)=O)[C@@H]1[C@@H](N(Cc2ccc(-c3cccc(C(F)(F)F)c3)o2)C(=O)Cc2ccc(F)cc2)c2cc(OCCCO)ccc2N1C(=O)c1ccc2ccccc2c1 (stereo partly specified),0.934
10,O=C1C2C=CC(C(O)c3ccc([N+](=O)[O-])cc3)N(Nc3ccccc3)C2C(=O)N1c1ccccc1 (stereo unspecified),-1.81
11,O=C1c2ccccc2[C@@]2(Cc3ccccc3N(Cc3ccccc3)C2=O)[C@H](c2ccc(CO)cc2)N1Cc1ccccc1,-0.982
12,CCOC(=O)C[C@H]1[C@H](OC(=O)Cc2ccc3c(c2)OCO3)[C@@H](NC(=O)c2ccccc2)c2cc(OCCCO)ccc2N1C(=O)Cc1ccc(OC)cc1,0.636
13,CCOC(=O)C[C@H]1[C@H](OC(=O)c2ccc(-c3ccccc3)cc2)[C@@H](NC(=O)CC(C)C)c2cc(OCCCO)ccc2N1C(=O)Cc1ccc(OC)cc1,-0.306
14,CC(C)CNC(=O)[C@@H]1c2ccccc2C(=O)N(C2Cc3ccccc3C2)[C@H]1c1ccc(CO)cc1,1.4
15,C=C(COC)C(=O)CC[C@@H](OC(C)=O)c1ccc(OCCO)cc1,-0.781
16,COCCOC(=O)N1C(=O)[C@@]2(c3cc(C#CC4(O)CCCCCC4)ccc31)[C@H](c1ccc(OCCO)cc1)N1[C@H](c3ccccc3)[C@H](c3ccccc3)OC(=O)[C@H]1[C@@H]2C(=O)N1CCCCCCC1,0.0982
17,[N-]=[N+]=NCc1ccccc1C[C@]1(C(=O)O)COC(c2ccc(OCCCO)cc2)=N1,-0.279
18,N[C@@H](Cc1ccccc1)Cn1cc(C2(O)CCCCC2)nn1,-0.785
19,Cc1ccc(F)cc1S(=O)(=O)N[C@@H]1CCN(Cc2ccc3[nH]ccc3c2)C1,-0.73
20,COCCOC(=O)N1C(=O)[C@@]2(c3cc(C#CC4=CCCCC4)ccc31)[C@H](c1ccccc1OCCO)N1[C@H](c3ccccc3)[C@H](c3ccccc3)OC(=O)[C@H]1[C@@H]2C(N)=O,-5.01
